Source: PubChem BioAssay AID1159580 (chemical genetic matrix, 2015)
Screen size: about 5,500 compounds; about 2,000 (36%) were called active. Roughly 18% stayed inconclusive and do not appear here. Rule as the data show it: active = normalized growth mostly below about 0.91 (no sharp cut-off); inconclusive = no clear call, values can overlap the other calls; inactive = mostly above about 0.92. Some of the results follow.

Test: chemical genetic growth profiling, strain panel (AID 1159580);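 also: tested at 20 µM; growth read once vehicle control cultures reached saturation at 30 °C; 1 = growth at the plate median or of vehicle wells; lower values mean less growth of the strain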
Details: growth OD

Measured: normalized growth

CCCCC1C(=O)N(c2ccccc2)N(c2ccc(O)cc2)C1=O (stereo not given)
inactive: S. cerevisiae deletion strains, locus YJR075W, strain HOC1, active compounds read low 0.998 | S. cerevisiae deletion strains, locus YKL009W, strain mrt4, active compounds read low 1.01 | S. cerevisiae deletion strains, locus YKL068W, active compounds read low 0.987 | S. cerevisiae deletion strains, locus YKL085W, strain MDH1 (second series), active compounds read low 0.993 | S. cerevisiae deletion strains, locus YKL085W, strain MDH1, active compounds read low 0.993 | S. cerevisiae deletion strains, locus YKL160W, strain elf1, active compounds read low 1.03 | S. cerevisiae deletion strains, locus YKL190W, strain CNB1, active compounds read low 1 | S. cerevisiae deletion strains, locus YKR001C, strain vps1, active compounds read low 0.927 | S. cerevisiae deletion strains, locus YKR026C, strain gcn3, active compounds read low 1.01 | S. cerevisiae deletion strains, locus YKR091W, strain srl3, active compounds read low 0.996 | S. cerevisiae deletion strains, locus YLL001W, strain dnm1, active compounds read low 1.02 | S. cerevisiae deletion strains, locus YLL026W, active compounds read low 1 | S. cerevisiae deletion strains, locus YLL041C, strain sdh2, active compounds read low 1 | S. cerevisiae deletion strains, locus YLR027C, strain aat2, active compounds read low 0.994 | S. cerevisiae deletion strains, locus YLR039C, strain RIC1, active compounds read low 0.963 | S. cerevisiae deletion strains, locus YLR058C, strain SHM2, active compounds read low 0.976 | S. cerevisiae deletion strains, locus YLR102C, strain apc9, active compounds read low 0.996 | S. cerevisiae deletion strains, locus YLR113W, strain HOG1, active compounds read low 0.948 | S. cerevisiae deletion strains, locus YLR221C, strain rsa3, active compounds read low 1.02 | S. cerevisiae deletion strains, locus YLR258W, strain gsy2, active compounds read low 0.998 | S. cerevisiae deletion strains, locus YLR262C, strain YPT6 (second series), active compounds read low 0.956 | S. cerevisiae deletion strains, locus YLR262C, strain YPT6, active compounds read low 0.903 | S. cerevisiae deletion strains, locus YLR268W, strain sec22, active compounds read low 1.04 | S. cerevisiae deletion strains, locus YLR320W, strain mms22, active compounds read low 1.04 | S. cerevisiae deletion strains, locus YLR330W, strain CHS5, active compounds read low 0.996 | S. cerevisiae deletion strains, locus YLR342W, strain FKS1 (second series), active compounds read low 0.99 | S. cerevisiae deletion strains, locus YLR342W, strain FKS1, active compounds read low 1.01 | S. cerevisiae deletion strains, locus YLR357W, strain rsc2, active compounds read low 1.01 | S. cerevisiae deletion strains, locus YLR370C, strain arc18, active compounds read low 1 | S. cerevisiae deletion strains, locus YLR371W, strain rom2, active compounds read low 0.971 | S. cerevisiae deletion strains, locus YLR384C, strain iki3, active compounds read low 0.997 | S. cerevisiae deletion strains, locus YLR418C, strain cdc73, active compounds read low 1 | S. cerevisiae deletion strains, locus YML016C, strain PPZ1, active compounds read low 0.991 | S. cerevisiae deletion strains, locus YML032C, strain rad52, active compounds read low 0.996 | S. cerevisiae deletion strains, locus YML120C, strain ndi1, active compounds read low 1.01 | S. cerevisiae deletion strains, locus YML124C, strain tub3, active compounds read low 0.99 | S. cerevisiae deletion strains, locus YMR058W, strain fet3, active compounds read low 1 | S. cerevisiae deletion strains, locus YMR078C, strain ctf18, active compounds read low 0.986 | S. cerevisiae deletion strains, locus YMR125W, strain sto1, active compounds read low 1 | S. cerevisiae deletion strains, locus YMR129W, active compounds read low 1.01 | S. cerevisiae deletion strains, locus YMR205C, strain PFK2, active compounds read low 1.02 | S. cerevisiae deletion strains, locus YMR223W, strain ubp8, active compounds read low 0.968 | S. cerevisiae deletion strains, locus YMR231W, strain pep5, active compounds read low 1 | S. cerevisiae deletion strains, locus YMR307W, strain GAS1, active compounds read low 0.952 | S. cerevisiae deletion strains, locus YNL067W, strain RPL9B, active compounds read low 0.999 | S. cerevisiae deletion strains, locus YNL071W, strain lat1, active compounds read low 0.997 | S. cerevisiae deletion strains, locus YNL153C, strain GIM3, active compounds read low 0.984 | S. cerevisiae deletion strains, locus YNL183C, strain NPR1, active compounds read low 0.954 | S. cerevisiae deletion strains, locus YNL209W, strain ssb2, active compounds read low 1 | S. cerevisiae deletion strains, locus YNL233W, strain BNI4, active compounds read low 0.989 | S. cerevisiae deletion strains, locus YNL248C, strain rpa49, active compounds read low 1.03 | S. cerevisiae deletion strains, locus YNL250W, strain rad50, active compounds read low 0.985 | S. cerevisiae deletion strains, locus YNL271C, strain bni1, active compounds read low 1 | S. cerevisiae deletion strains, locus YNL298W, strain CLA4, active compounds read low 0.987 | S. cerevisiae deletion strains, locus YNL307C, strain MCK1, active compounds read low 0.987 | S. cerevisiae deletion strains, locus YNL322C, strain KRE1 (second series), active compounds read low 1.02 | S. cerevisiae deletion strains, locus YNL322C, strain KRE1, active compounds read low 0.993 | S. cerevisiae deletion strains, locus YNR049C, strain mso1, active compounds read low 1.01 | S. cerevisiae deletion strains, locus YNR052C, strain pop2, active compounds read low 0.996 | S. cerevisiae deletion strains, locus YOL006C, strain TOP1, active compounds read low 0.982 | S. cerevisiae deletion strains, locus YOL012C, strain htz1 0.972 | S. cerevisiae deletion strains, locus YOL147C, strain pex11, active compounds read low 0.998 | S. cerevisiae deletion strains, locus YOR001W, strain rrp6, active compounds read low 0.989 | S. cerevisiae deletion strains, locus YOR061W, strain CKA2, active compounds read low 0.959 | S. cerevisiae deletion strains, locus YOR069W, strain VPS5, active compounds read low 1 | S. cerevisiae deletion strains, locus YOR070C, strain gyp1, active compounds read low 1.02 | S. cerevisiae deletion strains, locus YOR080W, strain dia2, active compounds read low 0.993 | S. cerevisiae deletion strains, locus YOR083W, strain WHI5, active compounds read low 1.04 | S. cerevisiae deletion strains, locus YOR106W, strain vam3, active compounds read low 1.02 | S. cerevisiae deletion strains, locus YOR136W, strain idh2, active compounds read low 0.983 | S. cerevisiae deletion strains, locus YOR144C, strain elg1, active compounds read low 0.985 | S. cerevisiae deletion strains, locus YOR184W, strain ser1, active compounds read low 0.983 | S. cerevisiae deletion strains, locus YOR231W, strain MKK1, active compounds read low 0.987 | S. cerevisiae deletion strains, locus YOR265W, strain rbl2, active compounds read low 0.996 | S. cerevisiae deletion strains, locus YOR270C, strain vph1, active compounds read low 1.03 | S. cerevisiae deletion strains, locus YOR290C, strain snf2, active compounds read low 1.02 | S. cerevisiae deletion strains, locus YOR316C, strain cot1, active compounds read low 0.989 | S. cerevisiae deletion strains, locus YPL051W, strain arl3, active compounds read low 1.01 | S. cerevisiae deletion strains, locus YPL055C, strain LGE1, active compounds read low 0.938 | S. cerevisiae deletion strains, locus YPL078C, strain atp4, active compounds read low 1.02 | S. cerevisiae deletion strains, locus YPL106C, strain sse1, active compounds read low 1.02 | S. cerevisiae deletion strains, locus YPL240C, strain hsp82, active compounds read low 1.01 | S. cerevisiae deletion strains, locus YPL241C, strain CIN2, active compounds read low 0.99 | S. cerevisiae deletion strains, locus YPL256C, strain CLN2, active compounds read low 0.953 | S. cerevisiae deletion strains, locus YPR119W, strain clb2, active compounds read low 0.982 | S. cerevisiae deletion strains, locus YPR141C, strain kar3, active compounds read low 0.972 | S. cerevisiae deletion strains, locus YPR163C, strain tif3, active compounds read low 0.986 | S. cerevisiae deletion strains, locus YPR167C, strain met16, active compounds read low 0.987 | S. cerevisiae deletion strains, strain wtn01, active compounds read low 1 | S. cerevisiae strains, strain wild type, active compounds read low 1
